Screening results from PubChem BioAssay.
KB-3-1 tox – kills parental KB-3-1 adenocarcinoma cells; actives 1.4% (n = 400,000); Potency, µM (doses to about 46.1 µM), actives largely listed as cytotoxic; KB-3-1 viability, CellTiter-Glo ATP luminescence, 72 h; note: potency is the fitted concentration of half-maximal effect; % is set by controls: 0 for no effect and ±100 for the full control effect; nearly all actives have a fitted effect of over 60% in size
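KB-3-1 cells, DMEM (no phenol red) + 10% FBS; compound by pin transfer, 72 h, 37 °C. Readout: CellTiter-Glo luminescence after 10 min. Data normalized, curve-fitted.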
KB-V1 MDR tox – kills drug-selected multidrug resistant KB-V1 cells. KB-V1 MDR cells viability, CellTiter-Glo, 72 h. AID 1347076. actives 3.4% (n = 400,000). Potency, µM (titrated, usually from 46.1 µM), usual class: cytotoxic; note: potency is the fitted concentration of half-maximal effect; % is set by controls: 0 for no effect and ±100 for the full control effect; nearly all actives have a fitted effect of over 60% in size
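Potencies derive from concentration-effect curves fitted to normalized luminescence (CellTiter-Glo) of KB-V1 cells treated for 72 h at 37 degrees C in phenol-red-free DMEM containing 10% FBS.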
MCF10A rerep – inducers of DNA re-replication in MCF 10A breast cells; AID 624296; actives 2.9% (n = 350,000); MCF 10A DNA re-replication, Hoechst nuclear intensity, 48 h; Potency, µM (series often up to 46.1 µM), without a hit: at the highest dose activity, positive = re-replication, most hits filed as activators; note: potency is the fitted concentration of half-maximal effect; % of control where 0% means no effect; nearly all actives have a fitted effect of over 50% in size
SW480 rerep – DNA re-replication induction in SW480 cells; SW480 DNA re-replication, Hoechst DNA content imaging, 48 h; Potency, µM (titrated, usually from 46.1 µM), without a hit: top-dose re-replication activation, hits mostly activators; actives 1.8% (n = 340,000); AID 624297; note: potency is the fitted concentration of half-maximal effect; % of control where 0% means no effect; nearly all actives have a fitted effect of over 55% in size
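250 cells/well; 23 nL cpd via pin tool; 48 hr, 37 C, 5% CO2; Hoechst 40 min; imager read of total nuclear intensity, ex 405/em 500-530 nm.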
IL-1B inflam inh – blocks inflammasome-driven IL-1 beta release; THP-1 LPS/ATP IL-1B secretion, AlphaLISA, 16 h; active compounds read low; activity change, % at 57.5 µM; actives 4.7% (n = 360,000); in the data active = activity change below about -50%; inconclusive = mostly about -30% to -49%; note: % is set by controls: 0 for no effect and ±100 for the full control effect
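Secreted IL-1B measured by AlphaLISA bead assay after 16 h compound exposure of THP-1 cells; compounds (final up to 57.5 uM) added 1 h before LPS (250 ng/mL) and ATP (1.25 mM) stimulation; lower signal means less secretion.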
* = called active by the depositor; i = inactive; u = inconclusive; x = no result shown. Only some compounds are listed: those with a hit (about 9.9% of all), similar ones and a draw of the others. Unless noted, calls come from the whole dose curve; as a rule, active = well fitted curve in the direction sought with a large enough effect; inconclusive = small, poorly fitted or top-dose-only effect, or another doubt; inactive = no such curve, though single readings can be large; an effect the other way counts as inactive or inconclusive.

SMILES	KB-3-1 tox	KB-V1 MDR tox	MCF10A rerep	SW480 rerep	IL-1B inflam inh
Fc1ccc(CNC(=S)NC2CCCCC2)cc1	i	i	-2.1%	u	8.2
Cc1ccccc1NC(=O)CSc1nnc(C2CC2)n1CC1CCCO1 (stereo not drawn)	i	i	-4.4%	-5.6%	16.3
CCCn1c(SCC(=O)Nc2nc(-c3ccc(OC)cc3)cs2)nc2c1c(=O)n(C)c(=O)n2C	i	i	u	15.6%	-2.3
Cc1cc2ccccn2c1C(=O)c1ccc([N+](=O)[O-])o1	u	u	u	20.6µM*	-99.1*
C=CCc1c(C)nc(-c2ccccc2)nc1N/N=C/c1ccncc1	i	i	25.3%	23.1µM*	-29.8
O=C1C2CC=CCC2C(=O)N1Cc1ccccc1 (stereo not drawn)	i	i	-6.8%	0.5%	21.5
CC(C)(C)NC(=O)NC(=O)CSc1ccc(S(=O)(=O)N2CCCCC2)cn1	i	i	14.2%	0.7%	13.3
Nc1ccc(/C=C/c2nc3ccccc3s2)cc1	i	u	x	x	x
COC(=O)C1=C(C)NC(C)=C(C(=O)OC(C)(C)CN(C)CCC(c2ccccc2)c2ccccc2)C1c1cccc([N+](=O)[O-])c1 (stereo not drawn)	x	x	14.9%	11.9µM*	x
CCCC[C@H](CN[C@@H](CNC)[C@H](C)CC)NCCC12CCC(CC1)C2	u	i	u	10.5%	-67.6*
O=C(CN1CCCCCCC1)NC(=O)NC1CCCCC1	u	u	16.4µM*	-2.5%	12.3
Cc1csc(NC(=O)CSc2nc(C(C)C)nc3ccccc23)n1	u	14.6µM*	18.4µM*	26.1%	-95.8*
CCOC(=O)c1c(C)[nH]c(C)c1C(=O)COC(=O)c1sccc1C	i	18.4µM*	-1.6%	-4.4%	-12.8
NS(=O)(=O)c1cccc(NC(=O)CC2(CC(=O)O)CCCC2)c1	i	i	-19.4%	-3.1%	18.7
O=C(Cc1ccccc1[N+](=O)[O-])N1CCN(c2ccc(F)cc2)CC1	i	u	8.6%	11.6µM*	12.0
O=C(c1ccc(Cl)c([N+](=O)[O-])c1)N1CCN(Cc2ccc3c(c2)OCO3)CC1	i	i	24.5%	-5.1%	-75.6*
CCN1C(=O)/C(=C2/Sc3ccc(OC)cc3N2C)SC1=Nc1ccc(OC)cc1	i	i	-32.6%	-40.9%	0.9
CCCc1n(CC)c2ccccc2[n+]1CC(O)COC1CCCCC1 (stereo not drawn)	i	i	-2.3%	12.8%	5.0
CCC1(c2ccc(F)cc2)NC(=O)N(CC(=O)NC2CCCC(C)C2C)C1=O (stereo not drawn)	i	16.4µM*	-1.8%	0.1%	-24.6
COc1cc(/C=N\NC(=O)c2ccccc2F)ccc1Oc1ccc([N+](=O)[O-])cn1	u	7.31µM*	23.1µM*	u	-11.8
O=C(Cc1cccs1)NCCS(=O)(=O)N1CCN(c2ccccc2)CC1	i	i	x	x	0.1
Cc1cc(C)c(NC(=O)CSCc2c(C)noc2C)c(C)c1	i	23.1µM*	7.1%	-4.9%	20.2
CN(C)C(=O)c1ccc(-c2n[nH]c(=O)c3ccccc23)cc1	i	i	0.82µM*	-1.9%	-18.5
O=C(NC1CCN(Cc2ccccc2)CC1)c1ccccc1OCc1ccccc1Cl	u	u	21.8%	25.6%	-88.1*
COC(=O)c1nnn(CC(=O)NC(=O)Nc2ccc(F)cc2)c1C(=O)OC	i	u	-33.1%	-2.8%	-7.2
SMILES	KB-3-1 tox	KB-V1 MDR tox	MCF10A rerep	SW480 rerep	IL-1B inflam inh
O=C(COC(=O)/C=C/c1cccc(F)c1)NC(=O)NCc1ccccc1	u	i	16.6%	-3.3%	-15.6
O=C(Nc1ccccc1)N1CCN(c2ccc(C(F)(F)F)cn2)CC1	u	8.2µM*	1.1%	-4.6%	u
CC(C)c1csc(CN2CCC(N3CCC(C(=O)N4CCOCC4)CC3)CC2)n1	i	u	-9.2%	-5.5%	21.4
CCOc1cc(/C=N/Nc2nc(N3CCCC3)nc(N3CCCC3)n2)ccc1O	i	u	5.5%	14.8%	-3.8
Cc1ccc(NS(=O)(=O)c2ccc(C(=O)NC3CCN(Cc4ccccc4)CC3)cc2)cc1	x	x	7.6%	18.4µM*	-93.5*
COc1ccc(/C=C/CN2CCCC(C(=O)c3ccc(OC)c(F)c3)C2)cc1 (stereo not drawn)	u	u	u	0.6%	-93.4*
